Experimental data from PubChem BioAssay (Tox21).
A number with no mark means an inactive call. Records with an inconclusive call do not appear. Active and inactive are the calls of the source. Calls come from the whole dose curve.

target: Muscarinic acetylcholine receptor M1 (Homo sapiens) (UniProt P11229); assay: Cholinergic receptor muscarinic 1 (CHRM1) small molecule agonists, cell-based qHTS assay (AID 1963589); settings: CHRM1-CHO cells, agonist mode, calcium flux fluorescence; series mostly up to 76.8 µM; activation: at the top concentration; note: nearly all actives have a fitted effect of over 35% in size; note: potency is the fitted concentration of half-maximal effect
Method in brief: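 Agonist-mode calcium-flux screen: compounds at 15 concentrations, three independent runs, were pin-transferred onto dye-loaded human CHRM1-CHO cells. Fluorescence was then recorded kinetically every second over minutes.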
% is set by controls: 0 for no effect and ±100 for the full control effect.

Muscarinic acetylcholine receptor M1 (Homo sapiens), sequence (P11229 whole entry, looked up): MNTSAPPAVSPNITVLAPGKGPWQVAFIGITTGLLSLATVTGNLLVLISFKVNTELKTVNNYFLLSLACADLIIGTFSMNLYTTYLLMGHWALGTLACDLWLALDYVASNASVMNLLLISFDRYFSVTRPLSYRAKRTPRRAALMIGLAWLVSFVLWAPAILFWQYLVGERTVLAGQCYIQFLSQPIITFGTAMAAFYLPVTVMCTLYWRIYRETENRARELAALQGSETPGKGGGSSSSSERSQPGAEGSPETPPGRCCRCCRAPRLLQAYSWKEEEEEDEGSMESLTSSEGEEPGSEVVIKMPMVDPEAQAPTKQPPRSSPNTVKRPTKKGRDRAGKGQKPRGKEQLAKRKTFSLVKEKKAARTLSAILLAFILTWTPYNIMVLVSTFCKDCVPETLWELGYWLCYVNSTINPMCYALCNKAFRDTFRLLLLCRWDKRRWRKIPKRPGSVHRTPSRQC

Structure (SMILES)	activation	Potency
COc1cc(CC(C)N)c(OC)cc1Br (stereo not given)	4.72%	–
O=C(CCl)C(Cl)Cl	0.245%	–
O=c1[nH]c(Cl)c(Cl)cc1Cl	0.866%	–
CC(=O)[O][Sn]([c]1ccccc1)([c]1ccccc1)[c]1ccccc1	–	24.5 µM (active)
C=C(Cl)CSC(=S)N(CC)CC	-1.13%	–
CC(=O)CCc1ccc2c(c1)OCO2	0.91%	–
CN(C)C(=O)Nc1cccc(OC(=O)NC(C)(C)C)c1	-0.109%	–
COP(=O)(OC)O/C(=C\Cl)c1cc(Cl)c(Cl)cc1Cl	-0.219%	–
CC(C)(C)c1ccc(OP(=O)(Oc2ccccc2)Oc2ccccc2)cc1	-0.469%	–
CC[C@H]1C[C@H]2[C@@H]3CCC4=CC(=O)CC[C@@H]4[C@H]3CC[C@]2(C)[C@H]1O	1.8% [at 35.3 µM]	–
COC(=O)C(C)N(C(=O)c1ccco1)c1c(C)cccc1C (stereo not given)	0.317%	–
C#CC1(O)CCCCC1	-0.0465%	–
CSc1ccc(C(=O)C(C)(C)N2CCOCC2)cc1	-0.0466%	–
CCCCc1c(C)nc(NCC)nc1OS(=O)(=O)N(C)C	0.683%	–

system: not listed separately; assay: cAMP Responsive Elements (CRE) small molecule agonists, cell-based qHTS assay (AID 1963590); settings: CRE-bla HEK293T, beta-lactamase FRET ratio, 3 h; series mostly up to 92.4 µM; activation: at the top concentration
Method in brief: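 Agonist mode: compound added to CRE-bla HEK 293T cells (2,000/well, 18 h after plating) for 3 h at 37 C/5% CO2. Reporter activity detected via FRET beta-lactamase substrate, 2 h room-temperature loading.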

Structure (SMILES)	activation
CCCN1CCC[C@@H]2Cc3[nH]ncc3C[C@H]21	17% [at 42.5 µM]
NP(N)(=O)NC(=O)c1ccc(F)cc1	0.365% [at 42.5 µM]
CCOc1cccc(C2(N3CCN(c4ccccc4)CC3)CCC(C)CC2)c1 (stereo not given)	0.211%
COP(=O)(OC)Oc1ccc([N+](=O)[O-])cc1	0.803%
COC(=O)N(C(=O)N1COC2(C(=O)OC)Cc3cc(Cl)ccc3C2=N1)c1ccc(OC(F)(F)F)cc1 (stereo not given)	0.0572% [at 42.5 µM]
CC(Cc1ccccc1)NCCn1cnc2c1c(=O)n(C)c(=O)n2C (stereo not given)	0.549%
Cc1cccc(OP(=O)(Oc2cccc(C)c2)Oc2cccc(C)c2)c1	5.84%
OP(O)c1ccccc1	0.163%
Oc1ccc2ccc3cccc4ccc1c2c34	1.59%
ClCc1cccc(Cl)c1	-0.848% [at 42.5 µM]
COP(=S)(OC)Oc1c(Cl)cc(C)cc1Cl	8.58%
CCOP(=S)(OCC)SCS(=O)(=O)CC	1.17%
COP(N)(=S)Oc1ccccc1C(=O)OC(C)C (stereo not given)	0.769%
CNP(=O)(OC)Oc1ccc(C(C)(C)C)cc1Cl (stereo not given)	14.4%
Cc1cccc2sc3nncn3c12	0.978%
COc1cc(CC(C)N)c(OC)cc1Br (stereo not given)	3.64%
CCC1(c2ccccc2)C(=O)NC(=O)NC1=O	0.124%
ClC(Cl)C(Cl)Cl	0.252%
CC(=O)CCc1ccc2c(c1)OCO2	-1.02%
CN(C)C(=O)Nc1cccc(OC(=O)NC(C)(C)C)c1	0.013%
CNC(=O)Oc1ccc(N(C)C)c(C)c1	0.606%
COP(=O)(OC)O/C(=C\Cl)c1cc(Cl)c(Cl)cc1Cl	9.52%
CC(C)(C)c1ccc(OP(=O)(Oc2ccccc2)Oc2ccccc2)cc1	2.32%
COC(=O)C(C)N(C(=O)c1ccco1)c1c(C)cccc1C (stereo not given)	-2.89%
C#CC1(O)CCCCC1	-1.44%
CSc1ccc(C(=O)C(C)(C)N2CCOCC2)cc1	3.94%
